PubChem BioAssay AID1159580 (chemical genetic matrix, 2015)
Several values for one entry are separate records, joined by “and”; a condition that tells them apart may be missing. Equal entries are not always repeated. In all, about 5,500 compounds went through this assay and about 2,000 (36%) were called active. Another 18% or so got no clear call; they are omitted. Cut-off read from the data, not from the text of the source: active = normalized growth mostly below about 0.91 (no sharp cut-off); inconclusive = no clear call, values can overlap the other calls; inactive = mostly above about 0.92. The list shows a part of the results.

Test: chemical genetic growth profiling, strain panel (AID 1159580);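 note: tested at 20 µM; growth read once vehicle control cultures reached saturation at 30 °C; 1 = growth at the plate median or of vehicle wells; lower values mean less growth of the strain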
Conditions: S. cerevisiae deletion strains, growth OD

Measured: normalized growth

O=c1oc2ccccc2c(O)c1Cc1c(O)c2ccccc2oc1=O
inactive: locus YAL013W, strain DEP1, stronger effect = lower value 1.01 | locus YAL021C, strain ccr4, stronger effect = lower value 0.977 | locus YAL026C, strain drs2, stronger effect = lower value 1.03 | locus YAL030W, strain snc1, stronger effect = lower value 1.02 | locus YBL061C, strain skt5, stronger effect = lower value 1.02 | locus YBR009C, strain hhf1, stronger effect = lower value 1.01 | locus YBR021W, strain FUR4, stronger effect = lower value 1.01 | locus YBR023C, strain chs3, stronger effect = lower value 1.01 | locus YBR171W, strain sec66, stronger effect = lower value 1.01 | locus YBR229C, strain ROT2, stronger effect = lower value 0.998 | locus YBR231C, strain swc5, stronger effect = lower value 1.02 | locus YBR279W, strain paf1, stronger effect = lower value 1 | locus YCL011C, strain gbp2, stronger effect = lower value 1.02 | locus YCL016C, strain dcc1, stronger effect = lower value 1 | locus YCL029C, strain bik1, stronger effect = lower value 0.968 | locus YCL069W, strain vba3, stronger effect = lower value 1.02 | locus YCR088W, strain abp1, stronger effect = lower value 1.02 | locus YDL005C, strain med2, stronger effect = lower value 1.04 | locus YDL035C, strain GPR1, stronger effect = lower value 1.04 | locus YDL040C, strain nat1, stronger effect = lower value 1.03 | locus YDL074C, strain BRE1, stronger effect = lower value 1.02 | locus YDL101C, strain DUN1, stronger effect = lower value 1.01 | locus YDL185W, strain tfp1, stronger effect = lower value 0.962 | locus YDL192W, strain arf1, stronger effect = lower value 0.962 | locus YDR001C, strain nth1, stronger effect = lower value 1 | locus YDR069C, strain doa4, stronger effect = lower value 0.994 | locus YDR101C, strain arx1, stronger effect = lower value 0.984 | locus YDR137W, strain rgp1, stronger effect = lower value 1.03 | locus YDR159W, strain sac3, stronger effect = lower value 0.936 | locus YDR162C, strain NBP2, stronger effect = lower value 1.01 | locus YDR195W, strain ref2 1.01 | locus YDR297W, strain sur2, stronger effect = lower value 1.01 | locus YDR318W, strain mcm21, stronger effect = lower value 0.979 | locus YDR334W, strain swr1, stronger effect = lower value 1.04 | locus YDR335W, strain msn5, stronger effect = lower value 1.02 | locus YDR388W, stronger effect = lower value 0.959 | locus YDR392W, strain spt3, stronger effect = lower value 0.919 | locus YDR502C, strain sam2, stronger effect = lower value 0.982 | locus YEL003W, strain gim4, stronger effect = lower value 1.02 | locus YEL037C, strain rad23, stronger effect = lower value 1.03 | locus YEL061C, strain CIN8 (second series), stronger effect = lower value 1.03 | locus YEL061C, strain CIN8, stronger effect = lower value 0.993 | locus YER015W, strain faa2, stronger effect = lower value 1.01 | locus YER016W, strain bim1, stronger effect = lower value 1.01 | locus YER110C, stronger effect = lower value 0.96 | locus YER111C, strain swi4, stronger effect = lower value 1.01 | locus YER155C, strain BEM2 (second series), stronger effect = lower value 1.02 | locus YER155C, strain BEM2, stronger effect = lower value 0.984 | locus YER167W, strain BCK2, stronger effect = lower value 1.01 | locus YFR010W, strain ubp6, stronger effect = lower value 1.02 | locus YGL078C, strain dbp3, stronger effect = lower value 0.952 | locus YGL086W, strain mad1, stronger effect = lower value 0.996 | locus YGL167C, strain pmr1, stronger effect = lower value 1.01 | locus YGL173C, strain kem1, stronger effect = lower value 1.01 | locus YGL227W, strain vid30, stronger effect = lower value 1 | locus YGL240W, strain doc1, stronger effect = lower value 0.984 | locus YGL248W, strain PDE1, stronger effect = lower value 1.01 | locus YGL253W, strain hxk2, stronger effect = lower value 1.02 | locus YGR078C, strain PAC10, stronger effect = lower value 1.01 | locus YGR135W, strain pre9, stronger effect = lower value 0.959 | locus YGR229C, strain SMI1, stronger effect = lower value 1.02 | locus YGR252W, strain gcn5, stronger effect = lower value 0.95 | locus YHR013C, strain ard1, stronger effect = lower value 1 | locus YHR027C, strain rpn1, stronger effect = lower value 1.01 | locus YHR030C, strain SLT2, stronger effect = lower value 0.993 and 0.907 | locus YHR079C, strain IRE1 (second series), stronger effect = lower value 0.963 | locus YHR079C, strain IRE1, stronger effect = lower value 0.917 | locus YHR094C, strain hxt1, stronger effect = lower value 0.96 | locus YHR129C, strain ARP1, stronger effect = lower value 0.991 | locus YHR142W, strain chs7, stronger effect = lower value 1.08 | locus YHR200W, strain rpn10, stronger effect = lower value 0.98 | locus YIL066C, strain RNR3, stronger effect = lower value 1 | locus YIL073C, strain SPO22, stronger effect = lower value 0.979 | locus YIL125W, strain kgd1, stronger effect = lower value 0.959 | locus YIR030C, strain dcg1, stronger effect = lower value 0.96 | locus YJL092W, strain hpr5, stronger effect = lower value 1.01 | locus YJL095W, strain BCK1 (second series), stronger effect = lower value 1.01 | locus YJL095W, strain BCK1, stronger effect = lower value 0.989 and 0.898 | locus YJL115W, strain asf1, stronger effect = lower value 1.01 | locus YJL129C, strain trk1, stronger effect = lower value 1 | locus YJL134W, strain LCB3, stronger effect = lower value 0.987 | locus YJL154C, strain vps35, stronger effect = lower value 1.02 | locus YJL164C, strain tpk1, stronger effect = lower value 1.03 | locus YJL166W, strain qcr8, stronger effect = lower value 0.995 | locus YJL168C, strain set2, stronger effect = lower value 0.953 | locus YJL187C, strain SWE1 (second series), stronger effect = lower value 1 | locus YJL187C, strain SWE1, stronger effect = lower value 0.991 | locus YJR043C, strain POL32, stronger effect = lower value 1.02
